Among the data in PubChem BioAssay AID449762 (Southern Research Specialized Biocontainment Screening …, 2010) are inhibition values, retold here.

SMILES strings stand for the structures. Among all 330,000 compounds or so, about 1,900 (0.58%) were called active. Not shown: some 4% with an inconclusive outcome. The list is a sample of the results. Measured potencies and affinities stand elsewhere. Values without a mark were called inactive. Rule as the data show it: inconclusive = inhibition above about 70% without an active follow-up result; inactive = below that.

The nature of this experiment: M. tuberculosis growth inhibition, HTS (AID 449762).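 Also: bacterial growth assessed after seven days of incubation.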 The note with it: M. tuberculosis H37Rv growth inhibition, 7H9 media; at 25 µM; hits give high values.
Take `O=C(c1ccco1)N1CCN(C(=S)Nc2ccc(Br)cc2Cl)CC1`: the inhibition is -10.4%.

For the compound `COC(=O)c1cc(-c2ccccc2)on1`, the inhibition was 69.8%.

Regarding `COc1cccc(-c2cc(C(=O)O)no2)c1`, the inhibition was -0.44%.

Take `CCOc1ccc(NC(=O)COc2nsnc2N2CCOCC2)cc1`: the inhibition is -1.39%.

With `CCN(c1ccccc1)S(=O)(=O)c1ccc(Cl)c(NC(=O)COC(=O)c2ccc[nH]c2=O)c1`, the inhibition is -8.08%.

As for `CCCCCCn1nc(C(=O)OCC(=O)c2c(N)n(C)c(=O)n(C)c2=O)c2ccccc2c1=O`, the inhibition is 9.07%.

`COc1ccc(C2=NCCn3nc4cc(OC)ccc4c32)cc1`: the inhibition was 1.06%.

As for `COc1ccc2c3n(nc2c1)CCN=C3c1ccc(Cl)cc1`, the inhibition is 4.84%.

Turning to `Cc1ccc2[nH]c(C)c(CCNC(=O)c3c(N)no[n+]3[O-])c2c1`, the inhibition was -0.11%.

Consider `O=C(NCCCn1ccnc1)c1cc2cc([N+](=O)[O-])ccc2oc1=O`, for which the inhibition is -5.35%.

Turning to `O=C(NC1CCCCC1)C(c1cccs1)N(CC1CCCO1)C(=O)c1csnn1` (configuration not stated), the inhibition was -12%.

Turning to `CC(=O)c1ccc(S(=O)(=O)N2CCc3ccccc3C2)cc1`, the inhibition was 0.34%.

For `CCOC(=O)N1CCN(C(=O)CSc2nnc(-c3ccccc3OC)o2)CC1`, the inhibition was 41.9%.

Turning to `CC1CC(C)CN(C(=O)CSc2nnc(-c3ccc(Cl)s3)o2)C1` (configuration not stated), the inhibition is 20.5%.

As for `O=C(c1cc2n(n1)C(C(F)(F)F)CC(c1ccc(F)cc1)N2)N1CCCC1` (configuration not stated), the inhibition was -3.19%.

With `O=C(Nc1cccnc1Cl)c1cccc(F)c1`, the inhibition was 9.84%.

`CC(C)NC(=O)COC(=O)c1cc(Br)ccc1Cl`: the inhibition is 21.9%.

On to `CC(C)(C)NC(=O)COC(=O)c1ccc(F)cc1Cl`, for which the inhibition was 49.4%.

`COc1ccc(NC(=O)CCC(=O)Nc2nnc(C3CCCCC3)s2)c(OC)c1`: the inhibition was 7.63%.

Turning to `OCC1(Cc2cccc(Cl)c2)CCCN(Cc2ccc(F)c(F)c2)C1` (configuration not stated), the inhibition was 16.1%.

`Cc1cc(CN2CCCC(CO)(Cc3cccc(Cl)c3)C2)n[nH]1` (configuration not stated): the inhibition is 2.25%.

Turning to `c1ccc(-c2nc3ccccc3[nH]2)cc1`, the inhibition is 9.27%.

As for `c1ccc2nc3c(nc2c1)[nH]c1ccccc13`, the inhibition was -2.41%.

`CC1(C)Cc2c(cnn2-c2cccc(F)c2)C(NC(=O)CSc2ccncc2)C1` (configuration not stated): the inhibition was -11.2%.

As to `CCCCN1C(=N)N([C@@H](C)CN2CCC[C@H]2CN2C(N)=NC[C@H]2CC(C)C)C[C@H]1[C@H](C)CC`, the inhibition was -9.24%.

Regarding `O=c1c2ccccc2oc2ccc(NCCCn3ccnc3)cc12`, the inhibition was -0.23%.

Regarding `O=c1c2ccccc2oc2cc(NCCCn3ccnc3)ccc12`, the inhibition was 64.1%.

For `Nc1c(C(=O)Nc2ccc3c(c2)OCCO3)nnn1Cc1ccc(Cl)cc1`, the inhibition is 0.83%.

In the case of `Nc1ccc(N(CCO)CCO)cc1`, the inhibition was 6.03%.

Take `CCN(CC)c1ccccc1`: the inhibition is 5.27%.

For `O=C(NCc1ccc(Cl)cc1)C1CCN(c2cnccn2)CC1`, the inhibition is 1.73%.

With `Cc1ccc(NC(=O)Cn2cccc2)cc1`, the inhibition is 3.9%.

For the compound `CC(C)(C)c1csc(NNC(=O)c2ccc(Br)cc2)n1`, the inhibition was 66.5%.

Consider `COc1ccc2[nH]c3c(c2c1)CCN1C(=O)N([C@@H](C)C(=O)NCCc2ccc(OC)c(OC)c2)C(=O)[C@]31C`, for which the inhibition was -11.9%.

As to `CN(C)/C=C1\C(=O)N(c2ccc([N+](=O)[O-])cc2)N=C1c1ccccc1`, the inhibition was -2.09%.

For the compound `CN(C)/C=C1/C(=O)N(c2ccc([N+](=O)[O-])cc2)N=C1c1ccccc1`, the inhibition is 0.35%.

`NC(=O)c1ccsc1N`: the inhibition is 6.02%.

For the compound `NC(=O)c1ccc(Cn2c(C(=O)c3ccc(Cl)cc3)c3ccccc3[n+]2[O-])cc1`, the inhibition was 2.02%.

In the case of `CCOc1ccc(CNc2ncc(-c3ccccc3)n2C)cc1`, the inhibition was 8.71%.

For the compound `COCCn1c(-c2ccc(OC)cc2)cnc1SCC(=O)Nc1cccc2ccccc12`, the inhibition is 57.1%.

For `Cn1c(CCNC(=O)c2ccco2)nc2ccccc21`, the inhibition is -1.68%.

As for `Cc1cccc(NC(=O)CCCNC(=O)c2ccc(Cl)cc2)n1`, the inhibition was -15.3%.

On to `COc1ccc(NCc2ccc(OC)c(Cn3ccnc3)c2)c(OC)c1`, for which the inhibition is 17.3%.

For `COc1cc(Cn2ccnc2)c(OC)cc1Cn1ccnc1`, the inhibition was 0.13%.

Take `CCCC(=O)Nc1ccc(-c2csc(NNC(C)=O)n2)cc1`: the inhibition is 8.91%.

Turning to `CN(C)CCOc1ncnc2c1oc1ccccc12`, the inhibition was -7.93%.

As for `CCc1nc(OCCN(C)C)c2oc3ccccc3c2n1`, the inhibition was 5.77%.

With `O=C(CCSc1nc(-c2ccco2)cc(C(F)(F)F)n1)NCc1ccccn1`, the inhibition is -4.91%.

In the case of `Cc1nc2scc(-c3cccs3)c2c(=O)n1N`, the inhibition was -9.74%.

Consider `Cc1ccc(C)n1-n1c(C)nc2scc(-c3cccs3)c2c1=O`, for which the inhibition is 1.92%.

For `CCCCc1nn(-c2cc(Cl)ccc2OC)c2c1C(=O)CCC2`, the inhibition is -11.2%.

As for `CCOC(=O)c1nn(-c2ccc(F)cc2)c2nc(CC(C)C)c(C#N)c(=O)n12`, the inhibition was -13.7%.

As for `Cc1cccc(OC(C)C(=O)OCC(=O)N2CCN(c3ccccc3)CC2)c1` (configuration not stated), the inhibition was 69.9%.

As to `Cc1ccc(C(=O)OCC(=O)N2CCC(c3ccccc3)=N2)cc1`, the inhibition is -0.51%.

On to `CCc1cc(C(=O)OCC(=O)N2CCC(c3ccccc3)=N2)sc1C`, for which the inhibition was 9.02%.

With `COc1ccc(NC(=O)c2cc(-c3cc(C)ccc3O)n[nH]2)cc1Cl`, the inhibition was -5.54%.

Consider `CC(C)(Oc1ccc(Cl)cc1)C(=O)NCc1n[nH]c(=O)c2ccccc12`, for which the inhibition was -7.84%.

In the case of `Cc1nn(C)cc1/C=N/NC(=O)C(C)(C)Oc1ccc(Cl)cc1`, the inhibition is -2.26%.

On to `CCOc1ccc(NC(=S)/C(=C(\[O-])c2ccc(C)c([N+](=O)[O-])c2)[n+]2ccccc2)cc1`, for which the inhibition was -4.46%.

On to `Cc1ccc(CNC(=S)Nc2ccc(C)c([N+](=O)[O-])c2)cc1`, for which the inhibition was 1.67%.

As for `CCOc1ccc(NC(=S)Nc2cc(C)[nH]n2)cc1`, the inhibition was 11.8%.

Turning to `Cc1ccc(NC(=S)Nc2cc(-c3ccccc3)[nH]n2)cc1Cl`, the inhibition was 3.77%.
